Results from ChEMBL document CHEMBL1961873, “Compounds: GSK PKIS; Assays: Nanosyn kinase panel” (2012).

Tests used:
[1] = molecular target: Tyrosine-protein kinase Fyn (Homo sapiens) (UniProt P06241); conditions: at 1 µM
[2] = molecular target: Tyrosine-protein kinase HCK (Homo sapiens) (UniProt P08631); conditions: at 0.1 µM
[3] = molecular target: Tyrosine-protein kinase HCK (Homo sapiens) (UniProt P08631); conditions: at 1 µM
[4] = molecular target: Insulin-like growth factor 1 receptor (Homo sapiens) (UniProt P08069); conditions: at 0.1 µM
[5] = molecular target: Insulin-like growth factor 1 receptor (Homo sapiens) (UniProt P08069); conditions: at 1 µM
[6] = molecular target: Insulin receptor (Homo sapiens) (UniProt P06213); conditions: at 0.1 µM
[7] = molecular target: Insulin receptor (Homo sapiens) (UniProt P06213); conditions: at 1 µM
[8] = molecular target: Insulin receptor-related protein (Homo sapiens) (UniProt P14616); conditions: at 0.1 µM
[9] = molecular target: Insulin receptor-related protein (Homo sapiens) (UniProt P14616); conditions: at 1 µM
[10] = molecular target: T1, Tyrosine-protein kinase ITK/TSK (Homo sapiens) (UniProt Q08881); conditions: at 0.1 µM
T1 sequence (whole entry): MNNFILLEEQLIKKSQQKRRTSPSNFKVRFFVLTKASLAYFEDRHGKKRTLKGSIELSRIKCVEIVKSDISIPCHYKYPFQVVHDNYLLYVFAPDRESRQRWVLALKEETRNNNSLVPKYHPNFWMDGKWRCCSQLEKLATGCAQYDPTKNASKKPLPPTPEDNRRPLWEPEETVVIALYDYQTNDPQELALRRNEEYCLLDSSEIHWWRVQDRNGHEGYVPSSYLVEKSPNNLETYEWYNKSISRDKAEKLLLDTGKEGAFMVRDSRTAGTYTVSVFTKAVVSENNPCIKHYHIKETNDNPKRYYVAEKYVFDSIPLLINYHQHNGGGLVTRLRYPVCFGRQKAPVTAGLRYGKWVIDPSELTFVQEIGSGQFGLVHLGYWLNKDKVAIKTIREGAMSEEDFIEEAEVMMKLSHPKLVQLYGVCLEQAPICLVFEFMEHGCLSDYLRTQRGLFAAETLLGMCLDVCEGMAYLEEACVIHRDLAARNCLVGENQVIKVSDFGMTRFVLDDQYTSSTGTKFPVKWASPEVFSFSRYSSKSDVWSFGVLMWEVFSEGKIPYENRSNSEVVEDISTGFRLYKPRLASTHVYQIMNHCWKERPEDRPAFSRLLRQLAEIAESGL

[11] = molecular target: T1, Tyrosine-protein kinase ITK/TSK (Homo sapiens); conditions: at 1 µM
[12] = molecular target: Tyrosine-protein kinase JAK1 (Homo sapiens) (UniProt P23458); conditions: at 0.1 µM
[13] = molecular target: Tyrosine-protein kinase JAK1 (Homo sapiens) (UniProt P23458); conditions: at 1 µM
[14] = molecular target: Tyrosine-protein kinase JAK2 (Homo sapiens) (UniProt O60674); conditions: at 0.1 µM
[15] = molecular target: Tyrosine-protein kinase JAK2 (Homo sapiens) (UniProt O60674); conditions: at 1 µM
[16] = molecular target: T2, Tyrosine-protein kinase JAK3 (Homo sapiens) (UniProt P52333); conditions: at 0.1 µM
T2 sequence (whole entry): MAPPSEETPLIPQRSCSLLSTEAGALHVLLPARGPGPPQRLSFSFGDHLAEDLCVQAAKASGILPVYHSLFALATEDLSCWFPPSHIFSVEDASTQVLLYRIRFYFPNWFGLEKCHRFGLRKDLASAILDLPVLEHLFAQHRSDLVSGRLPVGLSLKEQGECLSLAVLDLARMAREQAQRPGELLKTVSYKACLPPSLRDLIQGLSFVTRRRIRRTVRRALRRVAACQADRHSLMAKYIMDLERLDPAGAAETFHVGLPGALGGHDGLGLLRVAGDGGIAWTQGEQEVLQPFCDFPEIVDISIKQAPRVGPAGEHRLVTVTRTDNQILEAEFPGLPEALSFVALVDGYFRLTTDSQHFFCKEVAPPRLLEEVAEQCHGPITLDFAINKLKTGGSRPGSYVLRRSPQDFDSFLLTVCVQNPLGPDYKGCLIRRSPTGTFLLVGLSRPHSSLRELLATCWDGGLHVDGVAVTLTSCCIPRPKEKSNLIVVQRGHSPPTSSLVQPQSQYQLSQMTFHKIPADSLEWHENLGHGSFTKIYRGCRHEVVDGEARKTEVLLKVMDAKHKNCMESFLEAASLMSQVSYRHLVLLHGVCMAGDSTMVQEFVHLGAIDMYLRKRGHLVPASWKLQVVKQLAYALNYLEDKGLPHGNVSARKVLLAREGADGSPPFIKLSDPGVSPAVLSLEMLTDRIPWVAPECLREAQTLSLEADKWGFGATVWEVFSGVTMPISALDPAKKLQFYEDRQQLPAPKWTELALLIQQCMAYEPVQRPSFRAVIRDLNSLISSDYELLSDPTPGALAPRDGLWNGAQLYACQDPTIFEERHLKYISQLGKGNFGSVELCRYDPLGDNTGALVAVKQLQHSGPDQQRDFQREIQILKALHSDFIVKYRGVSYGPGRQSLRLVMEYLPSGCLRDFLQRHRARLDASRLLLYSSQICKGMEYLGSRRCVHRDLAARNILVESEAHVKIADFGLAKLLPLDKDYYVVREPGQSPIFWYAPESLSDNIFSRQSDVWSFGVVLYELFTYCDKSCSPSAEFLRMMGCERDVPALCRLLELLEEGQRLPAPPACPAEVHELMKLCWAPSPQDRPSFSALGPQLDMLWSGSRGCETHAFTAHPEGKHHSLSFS

[17] = molecular target: T2, Tyrosine-protein kinase JAK3 (Homo sapiens); conditions: at 1 µM
[18] = molecular target: Vascular endothelial growth factor receptor 2 (Homo sapiens) (UniProt P35968); conditions: at 0.1 µM
[19] = molecular target: Vascular endothelial growth factor receptor 2 (Homo sapiens) (UniProt P35968); conditions: at 1 µM
[20] = molecular target: Mast/stem cell growth factor receptor Kit (Homo sapiens) (UniProt P10721); conditions: at 0.1 µM;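 note: values are mean inhibition of KIT, from the GSK PKIS dataset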

Sequence of Tyrosine-protein kinase JAK2 (Homo sapiens) (O60674 whole entry): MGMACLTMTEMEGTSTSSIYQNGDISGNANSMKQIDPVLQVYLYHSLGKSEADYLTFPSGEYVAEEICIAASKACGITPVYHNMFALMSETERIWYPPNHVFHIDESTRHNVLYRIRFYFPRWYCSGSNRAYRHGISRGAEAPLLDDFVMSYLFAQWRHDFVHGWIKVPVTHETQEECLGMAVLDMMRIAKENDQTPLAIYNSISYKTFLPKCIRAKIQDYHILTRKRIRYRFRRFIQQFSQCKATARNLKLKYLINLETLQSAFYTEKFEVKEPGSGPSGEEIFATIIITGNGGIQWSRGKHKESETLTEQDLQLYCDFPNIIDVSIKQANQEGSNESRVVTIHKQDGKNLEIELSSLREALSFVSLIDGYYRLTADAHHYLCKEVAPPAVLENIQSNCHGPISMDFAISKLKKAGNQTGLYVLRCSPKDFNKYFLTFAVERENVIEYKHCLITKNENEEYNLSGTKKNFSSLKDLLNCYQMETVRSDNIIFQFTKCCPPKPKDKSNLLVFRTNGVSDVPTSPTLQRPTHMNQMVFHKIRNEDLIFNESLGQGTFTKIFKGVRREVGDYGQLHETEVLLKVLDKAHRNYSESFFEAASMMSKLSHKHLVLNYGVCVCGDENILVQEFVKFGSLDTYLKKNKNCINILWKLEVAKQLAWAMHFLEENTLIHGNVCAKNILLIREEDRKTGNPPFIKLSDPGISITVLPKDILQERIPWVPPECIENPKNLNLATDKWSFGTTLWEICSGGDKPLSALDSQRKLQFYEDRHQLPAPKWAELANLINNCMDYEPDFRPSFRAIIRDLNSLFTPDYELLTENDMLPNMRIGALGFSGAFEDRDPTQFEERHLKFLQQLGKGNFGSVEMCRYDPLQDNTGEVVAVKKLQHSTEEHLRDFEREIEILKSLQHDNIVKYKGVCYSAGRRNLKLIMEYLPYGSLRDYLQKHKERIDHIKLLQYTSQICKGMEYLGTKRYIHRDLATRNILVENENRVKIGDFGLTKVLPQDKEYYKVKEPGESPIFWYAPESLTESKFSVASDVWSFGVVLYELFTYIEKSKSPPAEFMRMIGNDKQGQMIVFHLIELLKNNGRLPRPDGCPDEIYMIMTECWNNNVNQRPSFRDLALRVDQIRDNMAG
Sequence of Tyrosine-protein kinase JAK1 (Homo sapiens) (P23458 whole entry): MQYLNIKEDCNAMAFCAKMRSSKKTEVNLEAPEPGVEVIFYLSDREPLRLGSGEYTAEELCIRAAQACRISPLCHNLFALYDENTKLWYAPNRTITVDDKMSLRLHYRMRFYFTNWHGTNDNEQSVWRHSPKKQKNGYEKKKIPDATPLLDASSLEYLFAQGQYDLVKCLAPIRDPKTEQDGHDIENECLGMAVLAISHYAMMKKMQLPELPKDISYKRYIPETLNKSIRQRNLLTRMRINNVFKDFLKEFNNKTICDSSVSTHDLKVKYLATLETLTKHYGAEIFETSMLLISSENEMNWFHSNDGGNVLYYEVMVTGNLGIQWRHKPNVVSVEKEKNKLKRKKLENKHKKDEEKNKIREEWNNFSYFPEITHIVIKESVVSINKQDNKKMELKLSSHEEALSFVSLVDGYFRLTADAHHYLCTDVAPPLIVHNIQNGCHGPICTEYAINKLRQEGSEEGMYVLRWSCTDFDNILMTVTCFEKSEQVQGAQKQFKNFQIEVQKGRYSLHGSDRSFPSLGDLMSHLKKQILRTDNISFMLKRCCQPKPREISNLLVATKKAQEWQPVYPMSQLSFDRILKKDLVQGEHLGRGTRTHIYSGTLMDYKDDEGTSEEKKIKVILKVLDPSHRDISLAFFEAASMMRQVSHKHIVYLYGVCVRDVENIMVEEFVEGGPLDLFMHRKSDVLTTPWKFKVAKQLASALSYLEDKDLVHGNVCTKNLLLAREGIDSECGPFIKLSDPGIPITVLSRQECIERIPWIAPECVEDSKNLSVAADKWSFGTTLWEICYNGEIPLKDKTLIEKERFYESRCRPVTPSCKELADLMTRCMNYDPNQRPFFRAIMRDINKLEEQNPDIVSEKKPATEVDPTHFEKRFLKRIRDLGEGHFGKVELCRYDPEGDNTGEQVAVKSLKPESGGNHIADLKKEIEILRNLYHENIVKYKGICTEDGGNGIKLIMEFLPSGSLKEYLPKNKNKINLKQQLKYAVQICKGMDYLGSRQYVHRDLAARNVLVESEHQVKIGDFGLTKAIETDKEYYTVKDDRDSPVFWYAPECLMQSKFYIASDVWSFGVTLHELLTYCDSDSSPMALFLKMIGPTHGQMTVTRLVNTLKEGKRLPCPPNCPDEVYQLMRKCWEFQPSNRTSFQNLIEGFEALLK
Sequence of Tyrosine-protein kinase HCK (Homo sapiens) (P08631 2-526 limits assumed): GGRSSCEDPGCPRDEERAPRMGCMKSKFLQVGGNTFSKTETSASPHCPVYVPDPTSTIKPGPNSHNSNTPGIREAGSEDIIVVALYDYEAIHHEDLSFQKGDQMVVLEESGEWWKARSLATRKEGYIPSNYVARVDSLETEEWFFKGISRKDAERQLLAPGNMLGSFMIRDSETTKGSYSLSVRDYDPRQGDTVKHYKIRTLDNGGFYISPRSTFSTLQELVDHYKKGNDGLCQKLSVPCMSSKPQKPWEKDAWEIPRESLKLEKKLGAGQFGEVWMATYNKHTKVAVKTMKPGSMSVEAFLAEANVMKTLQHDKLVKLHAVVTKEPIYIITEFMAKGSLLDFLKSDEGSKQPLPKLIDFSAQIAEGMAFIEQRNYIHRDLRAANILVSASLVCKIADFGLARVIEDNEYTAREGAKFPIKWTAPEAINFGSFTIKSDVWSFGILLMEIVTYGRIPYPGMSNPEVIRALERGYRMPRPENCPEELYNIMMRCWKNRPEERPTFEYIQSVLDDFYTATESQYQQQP
Sequence of Vascular endothelial growth factor receptor 2 (Homo sapiens) (P35968 whole entry): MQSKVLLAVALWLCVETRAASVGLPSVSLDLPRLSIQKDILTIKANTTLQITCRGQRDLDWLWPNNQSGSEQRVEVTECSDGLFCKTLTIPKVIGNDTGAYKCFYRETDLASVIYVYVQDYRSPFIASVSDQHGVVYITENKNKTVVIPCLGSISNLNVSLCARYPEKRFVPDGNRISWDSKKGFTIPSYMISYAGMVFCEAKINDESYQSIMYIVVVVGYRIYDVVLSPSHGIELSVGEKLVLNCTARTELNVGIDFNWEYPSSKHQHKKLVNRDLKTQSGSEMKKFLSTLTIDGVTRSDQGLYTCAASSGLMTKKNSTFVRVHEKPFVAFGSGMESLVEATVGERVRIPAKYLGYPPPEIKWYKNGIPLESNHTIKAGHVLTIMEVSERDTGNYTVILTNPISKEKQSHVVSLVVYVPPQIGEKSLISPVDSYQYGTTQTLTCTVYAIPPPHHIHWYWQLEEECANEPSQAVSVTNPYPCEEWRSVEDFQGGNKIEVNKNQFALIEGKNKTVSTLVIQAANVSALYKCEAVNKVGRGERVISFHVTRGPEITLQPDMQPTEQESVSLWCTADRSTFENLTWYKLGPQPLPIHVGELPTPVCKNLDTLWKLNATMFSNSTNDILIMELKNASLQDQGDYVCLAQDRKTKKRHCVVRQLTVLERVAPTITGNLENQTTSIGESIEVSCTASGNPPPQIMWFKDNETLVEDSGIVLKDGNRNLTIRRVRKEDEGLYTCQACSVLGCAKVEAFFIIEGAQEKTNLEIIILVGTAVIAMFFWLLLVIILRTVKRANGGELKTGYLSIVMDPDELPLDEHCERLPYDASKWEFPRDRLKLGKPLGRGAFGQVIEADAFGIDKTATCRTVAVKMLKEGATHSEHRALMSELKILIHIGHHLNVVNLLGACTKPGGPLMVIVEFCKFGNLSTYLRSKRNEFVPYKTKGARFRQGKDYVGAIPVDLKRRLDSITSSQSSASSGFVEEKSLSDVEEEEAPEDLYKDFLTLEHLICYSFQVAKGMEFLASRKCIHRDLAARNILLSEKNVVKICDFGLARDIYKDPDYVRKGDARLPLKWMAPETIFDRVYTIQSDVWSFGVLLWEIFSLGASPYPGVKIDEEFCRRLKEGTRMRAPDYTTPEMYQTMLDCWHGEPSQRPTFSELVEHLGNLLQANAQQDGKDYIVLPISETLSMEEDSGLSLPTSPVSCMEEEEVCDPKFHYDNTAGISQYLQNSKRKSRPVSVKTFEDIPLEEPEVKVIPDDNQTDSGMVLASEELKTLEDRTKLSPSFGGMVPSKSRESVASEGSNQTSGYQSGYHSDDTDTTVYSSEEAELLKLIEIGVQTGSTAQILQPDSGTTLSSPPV
Sequence of Tyrosine-protein kinase Fyn (Homo sapiens) (P06241 2-537 limits assumed): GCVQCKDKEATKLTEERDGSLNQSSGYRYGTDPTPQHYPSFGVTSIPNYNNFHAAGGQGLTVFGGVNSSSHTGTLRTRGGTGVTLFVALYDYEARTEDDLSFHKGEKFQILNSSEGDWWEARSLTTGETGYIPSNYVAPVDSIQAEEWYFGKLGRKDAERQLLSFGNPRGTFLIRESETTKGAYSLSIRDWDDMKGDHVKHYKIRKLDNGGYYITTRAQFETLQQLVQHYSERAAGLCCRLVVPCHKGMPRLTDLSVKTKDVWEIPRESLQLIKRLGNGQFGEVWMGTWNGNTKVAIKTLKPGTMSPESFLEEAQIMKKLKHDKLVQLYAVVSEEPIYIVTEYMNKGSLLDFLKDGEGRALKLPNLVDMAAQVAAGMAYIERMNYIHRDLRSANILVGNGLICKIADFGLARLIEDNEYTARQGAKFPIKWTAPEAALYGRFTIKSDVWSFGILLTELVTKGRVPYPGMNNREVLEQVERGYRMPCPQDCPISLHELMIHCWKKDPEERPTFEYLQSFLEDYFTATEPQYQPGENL

Structure (SMILES) | inhibition [1] | inhibition [2] | inhibition [3] | inhibition [4] | inhibition [5] | inhibition [6] | inhibition [7] | inhibition [8] | inhibition [9] | inhibition [10] | inhibition [11] | inhibition [12] | inhibition [13] | inhibition [14] | inhibition [15] | inhibition [16] | inhibition [17] | inhibition [18] | inhibition [19] | inhibition [20]
CCN1CCC(CC(=O)Nc2n[nH]c3nc(-c4cccs4)c(Br)cc23)CC1 | -1.4% | -0.44% | 0.93% | -1.09% | 1.31% | -0.61% | -1.43% | -2.33% | 0.01% | -0.21% | 0.48% | -7.81% | -3.93% | -1.09% | -2.38% | 0.48% | 2.19% | 1.49% | 15.5% | -4.07%
CCn1c(-c2nonc2N)nc2c(C#CC(C)(C)O)nc(CN3CCCC3)cc21 | 3.44% | -1.79% | 2.1% | -0.3% | -1.42% | 0.13% | -0.45% | -1.19% | -0.92% | 0.22% | 0.72% | 1.82% | 3.25% | 0.37% | -0.34% | 0.46% | 1.49% | 5.26% | 20.1% | -3.09%
CN(C)c1cc2c(Nc3ccc4nc(Cc5ccccc5)[nH]c4c3)ncnc2cn1 | 27.7% | 11.5% | 30.6% | 6.59% | 11.5% | 7.56% | 8.05% | 3.36% | 4.95% | 1.45% | 1.51% | 5.67% | 8.16% | 2.34% | 1.44% | -1.29% | -1.24% | 7.5% | 10.4% | 4.97%
NC(=O)c1ccc(-c2nc(-c3ccccn3)c(-c3ccc4c(c3)OCO4)[nH]2)cc1 | 8.01% | 3.56% | 4.66% | 1.18% | 2.2% | 3.26% | 5.06% | 3.02% | -0.59% | 1.2% | 1.43% | 3.36% | 8.87% | 1.02% | 1.92% | -1.26% | 0.2% | 2.91% | 3.09% | 1.09%
CNC(=O)c1cncc(/C=C/c2c(Cl)cccc2Cl)c1 | 15.1% | 11.6% | 44.9% | -8.06% | -3% | 3.59% | 2.79% | 2.44% | 2.34% | -1.98% | -1.73% | 2.61% | 2.48% | 1.58% | 2.6% | -4.61% | -3.71% | 6.02% | 13.1% | 5.81%
CS(=O)(=O)CCNCc1ccc(-c2ccc3ncnc(Nc4ccc(OCc5ccccc5)c(Cl)c4)c3c2)o1 | 9.03% | 1.16% | 5.85% | 5.19% | -0.77% | 1.79% | 1.45% | -1.48% | -1.47% | -0.01% | 1.43% | -0.15% | 1.78% | -0.29% | 1.05% | 0.91% | 2.44% | 6.23% | 14.2% | 2.73%
COc1cc2ncn(-c3cc(O[C@H](C)c4ccccc4Cl)c(C(N)=O)s3)c2cc1OC | 8.81% | 11.7% | 51.8% | 2.5% | 3.13% | 2.07% | 4.73% | 1.49% | 2.98% | 2.64% | 8.66% | 8.61% | 21.9% | 1.66% | 6.6% | 0.32% | 25.9% | 36.4% | 72.5% | 7.11%
CC1=C(C(=O)Nc2ccc3[nH]ncc3c2)C(c2ccc3ccccc3c2)CC(=O)N1 (stereo not given) | 1.8% | 4.76% | 17.9% | 4% | 6.6% | 4.67% | 4.45% | 0.94% | 1.74% | 2.6% | 14.2% | 4.05% | 29.5% | 2.05% | 25.8% | 0.88% | 30.9% | 5.3% | 12.5% | 2.51%
Cc1cccc(-c2n[nH]cc2-c2ccc3ncccc3n2)n1 | 6.38% | 0.57% | 5.58% | 1.27% | -0.01% | -0.03% | 2.58% | -0.57% | -0.38% | 0.38% | 1.48% | -0.09% | 3.85% | -0.23% | -0.14% | 0.65% | 3.06% | 61.3% | 83.2% | -0.25%
COc1ccc(COc2ccc(Cc3cnc(N)nc3N)cc2OC)cc1 | 1.28% | 3.28% | 3.12% | -2.27% | -0.91% | 0.54% | -1% | 0.04% | -0.57% | 1.47% | 2.31% | 3.77% | -0.05% | 1.99% | 4.19% | 2.12% | 3.61% | 6.02% | 9.65% | 1.04%
[O-][S+]1CCN(Cc2ccc(-c3ccc4ncnc(Nc5ccc(OCc6ccccc6)c(F)c5)c4c3)o2)CC1 | 9.16% | 3.37% | 7.23% | 4.94% | 2.99% | 4.18% | 4.1% | 0.94% | 2.32% | 1.08% | 2.13% | 0.52% | 0.63% | 0.4% | 0.64% | 0.01% | -0.11% | 2.98% | 6.19% | 2.02%
Cn1cc(C=C2C(=O)Nc3cccnc32)c2ccccc21 | 15.4% | 6.56% | 42.1% | 1.72% | 8.98% | 3.49% | 20.1% | 0.41% | 1.8% | 2.56% | 15.7% | 1.61% | -6.11% | 0.37% | 2.77% | -0.5% | 4.53% | 14.7% | 54.8% | 11.3%
CCCN1CCC=C(c2ccc(Nc3nc(Nc4ccccc4C(N)=O)c4cc[nH]c4n3)c(C)c2)C1 | 7.24% | 7.82% | 16.3% | 97.6% | 99.2% | 84% | 90.1% | 23.2% | 70.8% | 1.99% | 7.61% | 2.14% | 3.46% | 2.19% | 2.74% | -1.04% | 0.49% | 0.98% | 17.7% | 4.24%
